# Compound activity deposited in PubChem by several laboratories.
# In the library only some 3.1% were active in any assay of this set; here they are far more common.
# Beta cell apopt = blocks beta cell apoptosis. protection from apoptosis, % (test concentration not listed). INS-1E cytokine-induced death, ATP luminescence, 48 h; percent of positive-control rescue, neutral wells zero. 300,000 tested, 0.8% active. AID 435005;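 active means Every replicate reaches about 75%, or at least half do and their mean reaches it too, limit read from the data; inconclusive means At least half of replicates reach the limit but their mean does not; inactive means Under half of replicates reach the limit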;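 further: 0% = cytokine-treated negative control wells and 100% = positive control rescue; higher means more ATP so stronger rescue from cytokine killing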
# SKKanGAS inh = SKKanGAS growth inhibition; AID 1662; 300,000 tested, 1.3% active; S. pyogenes SKKanGAS, kanamycin growth, BacTiter-Glo, 6 h; inhibition, % at 7.5 µM;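 active means mean replicate score, as percent of positive control median, at least 50; inconclusive means mean below 50 but one replicate at or above 50; inactive means mean and every replicate below 50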;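 further: strain carries kanamycin resistance gene driven by streptokinase promoter and grows in 40 µg/ml kanamycin; loss of luminescence reflects streptokinase promoter inhibition or plain growth inhibition; 0% = median of DMSO wells and 100% = positive control at its reference dose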
# CSC inhib = cancer stem cell inhibition | cancer stem cell-like cells viability, luminescence | inhibition, % at 7.5 µM | 300,000 tested, 1.1% active | AID 2717; in the data active means inhibition above about 75%; inconclusive means no clear call, values can overlap the other calls; tested in HMLE shEcad cells
# PP1 counter = counter-screen for PP5 inhibitors: inhibitors of human PP1-alpha | purified PP1alpha, OMFP fluorescence | inhibition, % at 6.7 µM | 320,000 tested, 0.9% active;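 active means inhibition above the mean inhibition of all tested compounds plus 3 SD, computed separately for each screening campaign, cut at about 15% in these data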
# Target sequence (P62136 whole entry, looked up): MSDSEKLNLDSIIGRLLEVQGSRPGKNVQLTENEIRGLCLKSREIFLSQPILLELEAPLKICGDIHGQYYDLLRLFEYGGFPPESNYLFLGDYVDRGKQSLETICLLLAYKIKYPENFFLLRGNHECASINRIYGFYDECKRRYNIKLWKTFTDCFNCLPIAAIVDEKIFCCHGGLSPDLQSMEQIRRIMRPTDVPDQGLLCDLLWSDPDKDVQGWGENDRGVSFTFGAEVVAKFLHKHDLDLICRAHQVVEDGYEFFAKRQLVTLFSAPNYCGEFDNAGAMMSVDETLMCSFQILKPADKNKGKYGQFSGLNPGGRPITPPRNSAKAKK
# PP5 primary = blocks human protein phosphatase 5 activity | P53041 | purified PP5c, OMFP substrate fluorescence | inhibition, % at 6.7 µM | 320,000 tested, 0.18% active | AID 1987;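 active means inhibition above the campaign's mean inhibition across all tested compounds plus 3 SD, cut at about 9.5% in these data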;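 further: 0% = DMSO only and 100% = 100 µM cantharidin control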
# Numbers without * were called inactive; ? = inconclusive; / = no result given.
SMILES,Beta cell apopt,SKKanGAS inh,CSC inhib,PP1 counter,PP5 primary
COC(=O)c1c(C)oc2ccc(N(C(=O)c3ccncc3)S(=O)(=O)c3ccc(C)cc3C)cc12,100*,0,-10,5,4
CCCCOC(=O)c1ccc(NC(=S)NC(=O)c2ccco2)cc1,6,4,-4,-1,4
Cc1ccc(C(=O)NNC(=S)NC(=O)COc2ccccc2)cc1,-3,33,6,1,4
Cc1n[nH]c(C)c1CCOc1ccc(C(C)C)cc1,9,96*,/,1,4
COc1ccc(NC(=S)N=Nc2c(O)[nH]c3ccccc23)cc1,22,95*,52,4,3
CN1c2ccccc2N(C)C1(C)c1ccccc1,131*,7,38,0,0
COc1ccc(/C=C/C(=O)NC(=S)NNC(=O)Cc2cccs2)cc1OC,7,67*,17,3,2
O=C(NC(c1ccc(Cl)cc1)c1cc(Cl)c2cccnc2c1O)c1cccnc1 (stereo not given),96*,113*,113*,0,-2
O=C(Cn1c(=O)oc2ccccc21)Nc1ccc(Br)cc1,0,-2,-10,-1,0
CCCc1nnc(NC(=O)c2c(O)c3cccc4c3n(c2=O)CCC4)s1,5,87*,29,-5,1
O=C(CCC(=O)NNC(=O)Nc1cccc(Cl)c1)NCc1ccccc1,-1,4,-1,-3,-2
O=C(Nc1ccccn1)c1ccc([N+](=O)[O-])cc1Cl,2,7,-10,-3,-2
COc1ccc2cc1Oc1ccc(cc1)C[C@H]1c3c(cc(OC)c4c3Oc3c(ccc5c3[C@H](C2)N(C)CC5)O4)CCN1C,122*,/,105*,/,/
CC(C)CNS(=O)(=O)c1ccc(CCC(=O)N2CCC(C(N)=O)CC2)cc1,-4,-10,-8,-6,2
CCCCNc1c(-c2ccc(SC(C)CC)cc2)nc2cnccn12 (stereo not given),14,/,107*,/,/
Nc1ccc(C#Cc2ccc3c(=O)c4ccccc4oc3c2)cc1,-6,13,52,0,3
COc1ccccc1NC(=S)NC1CCCCCCCCCCC1,77*,12,20,-2,3
O=C(NCc1ccco1)c1ccc2c(c1)N(Cc1ccccc1)CCS2,-1,8,129*,5,4
COc1ccc2c(c1)Sc1ccccc1N2CCN(C)C,-5,-17,3,1,0
COc1ccc(-c2nnn(CC(=O)N(CC(=O)NC3CCCC3)c3ccccc3F)n2)cc1OC,-7,-4,-20,1,0
CCCCNc1c(-c2ccc(SC(C)CC)c(OC)c2)nc2ccc(C)cn12 (stereo not given),53,72*,123*,10,5
Cc1nn(-c2ccccc2)c(C)c1/C=N/NC(=O)c1cc(C23CC4CC(CC(C4)C2)C3)[nH]n1,18,64*,97*,0,3
CN(C)CCCNS(=O)(=O)c1ccc(NC2CCCCCC2)c([N+](=O)[O-])c1,85*,4,0,4,5
Cc1nnc(SCC(=O)NNC(=O)c2ccccc2)n1N,-1,/,-8,-5,2
CCOC(=O)[C@H]1[C@H]2COc3ccc(Br)cc3[C@@H]2N2C(=O)CN(Cc3ccccc3)C(=O)[C@@]12C,-4,/,-8,5,-2
SMILES,Beta cell apopt,SKKanGAS inh,CSC inhib,PP1 counter,PP5 primary
O=C(CN1C(=O)NC2(CCCC2)C1=O)Nc1cc(Cl)ccc1N1CCOCC1,0,1,-18,-7,-1
Cc1ccc(C(=O)CC(=O)c2ccc(C(C)(C)C)cc2)cc1,0,8,16,-4,1
Cn1c(=O)n(Cc2ccccc2)c(=O)c2c1nc1n2CCCN1C1CCCCC1,-8,8,24,-4,0
CC#CC[N+](C)(C)CCCCCCCCCC,/,11,52,-4,-1
CCOc1ccccc1NC(=O)c1cnc(NS(=O)(=O)c2ccccc2)nc1,5,13,/,-6,-2
O=C(Nc1ccccn1)c1cc(-c2cccc(Cl)c2)nc2ccccc12,3,2,13,1,3
S=C(Nc1ccccc1Cl)N1CCCC(c2ccccc2)=N1,-3,1,84*,-3,-3
CC(=NCc1cccc(Cl)c1)c1nc(-c2ccco2)oc1O,-4,-2,100*,0,3
CC(=O)NS(=O)(=O)c1ccc(N=c2ssc3c2-c2cc(C)c(C)cc2NC3(C)C)cc1,0,39,-4,0,1
COc1ccc(-c2n[nH]c(=S)n2-c2ccc(C)cc2)cc1OC,0,-4,-8,-1,-1
COc1ccc(C2c3ccc4ccccc4c3Oc3ncn(CCCN(C)C)c(=N)c32)cc1 (stereo not given),112*,4,105*,1,3
CC(=O)Oc1c(C)cc(Cl)cc1C(=O)Nc1ccc([N+](=O)[O-])cc1Cl,106*,/,120*,-1,1
S=C(Nc1ccc(Cl)cc1)c1nc2ccccc2[nH]1,43,76*,46,5,6
OC(CNCCc1ccc(Cl)cc1)COc1cc(Cl)ccc1Cl (stereo not given),-3,12,28,8,1
O=C(Nc1nc(-c2ccccn2)cs1)c1ccc([N+](=O)[O-])o1,90*,2,47,11,2
O=C(CC1C(=O)NCCN1Cc1ccc(-c2ccccc2)cc1)NC1CCC1 (stereo not given),116*,-4,14,1,3
COc1cc(C)ccc1OCC(=O)OCC(=O)c1[nH]c(C)c(C(C)=O)c1C,1,/,-9,/,/
O=c1c2ccccc2oc2ccc(-c3ccc4cc[nH]c4c3)cc12,-4,/,89*,/,/
COc1ccc(NC(=O)C23CC4CC(C2)CC(c2ccc(C)cc2)(C4)C3)cc1,4,24,38,7,4
Cc1ccc(-c2nn(-c3ccccc3)cc2/C=N/n2c(-c3cccs3)n[nH]c2=S)cc1,9,55*,46,2,3
CCOc1ccc(-n2c(-c3ccccc3)c[nH]c2=S)cc1,-5,-1,-3,3,0
O=NN(CCc1ccncc1)c1ccc(OCc2ccccc2)cc1,99*,1,18,2,4
Cc1nn(-c2ccccc2)c(C)c1/C=N/NC(=O)c1cc(C2CC2)[nH]n1,3,3,-8,-5,1
Cc1ccc(N/N=C(\C#N)C(N)=S)c(C)c1,-4,60*,42,0,1
CC(C)n1nc(C(=O)Nc2nc3ccc(S(C)(=O)=O)cc3s2)c2ccccc2c1=O,8,-2,-7,-2,3
SMILES,Beta cell apopt,SKKanGAS inh,CSC inhib,PP1 counter,PP5 primary
NC(=O)C1CCN(C(=O)c2ccc3nc(-c4ccccc4)c(-c4ccccc4)nc3c2)CC1,8,2,-11,-5,-1
CC(OC(=O)CNC(=O)C1CCCCC1)C(=O)NCc1ccccc1 (stereo not given),-3,/,4,/,/
CCc1ccc(-n2cc(-c3ccc(F)cc3)[n+]3c2SCCC3)cc1,110*,-1,-8,-3,-2
S=c1[nH]nc(-c2ccccn2)n1/N=C/c1ccc(Br)s1,5,6,-8,17*,-1
COc1cc2c(C#N)c(N3CCCC3)nc(N)c2c(N)n1,-3,13,-5,0,2
CC(C)Oc1ccc(S(=O)(=O)N2CCCCC2)cc1NC(=O)C1CSC2(C)CCC(=O)N12 (stereo not given),1,-3,3,2,1
Cc1ccc(Cl)cc1NC(=O)c1cc(NC(=O)C2CCCCC2C(=O)O)ccc1N1CCOCC1 (stereo not given),-4,9,0,1,2
